Screens (PubChem)
HT1080 IDH1KD tx: HT-1080 IDH1 knockdown cell toxicity (counter line). AID 686971. HT-1080 IDH1 knockdown viability, ATP luminescence, 48 h. Potency, µM (top dose mostly 46.1 µM), for inactives: at the highest dose activity, negative = toxicity, most hits filed as cytotoxic. 2% of 360,000 active;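 further: 0% = DMSO wells and -100% = cell-free medium wells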
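In this qHTS, HT-1080 cells depleted of IDH1 are exposed for 48 h at 37 °C to compound titrations. Toxicity is scored from CellTiter-Glo luminescence, with DMSO as full viability and medium alone as none.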
SW480 rereplic: inducers of DNA re-replication in SW480 colon cancer cells; SW480 DNA re-replication, Hoechst DNA content imaging, 48 h; Potency, µM (top dose mostly 46.1 µM), without a hit: at the highest dose re-replication activation, usual class: activators; 1.8% of 340,000 active; AID 624297; further: % of control where 0% means no effect; nearly all actives have a fitted effect of over 55% in size
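250 cells/well; 23 nL cpd via pin tool; 48 hr, 37 C, 5% CO2; Hoechst 40 min; imager read of total nuclear intensity, ex 405/em 500-530 nm.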
HT1080-NT tox: kills 2HG-producing HT-1080-NT fibrosarcoma cells; HT-1080-NT fibrosarcoma viability, CellTiter-Glo ATP luminescence, 48 h; Potency, µM (doses to about 46.1 µM), for the others: top-dose activity, negative = less viability, hits mostly cytotoxic; 1.6% of 360,000 active; AID 686970;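 further: NT is the 2HG producing partner of a matched IDH1 knockdown line; 0% = DMSO-treated cells and -100% = media-only wells without cells; nearly all actives have a fitted effect of over 55% in size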
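Read-out is CellTiter-Glo luminescence after 10 minutes at room temperature, following 48 hours' compound treatment of HT-1080-NT cells (750 cells/well, RPMI, 5% FBS, 37 degrees C).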
KB-V1 cytotox: KB-V1 MDR subline cytotoxicity | KB-V1 MDR cells viability, CellTiter-Glo, 72 h | AID 1347076 | Potency, µM (series often up to 46.1 µM), usual class: cytotoxic | 3.4% of 400,000 active; further: on the % scale 0 is the no-effect control and ±100 the full control effect; nearly all actives have a fitted effect of over 60% in size
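Following 72 h at 37 degrees C with compound, KB-V1 cell viability was read by CellTiter-Glo luminescence, medium being phenol-red-free DMEM plus 10% FBS; concentration-response parameters came from normalized, curve-fitted qHTS data.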
MCF10A rereplic: induces DNA re-replication in MCF 10a normal breast cells. MCF 10A DNA re-replication, Hoechst nuclear intensity, 48 h. Potency, µM (highest dose often 46.1 µM), for inactives: at the top dose activity, positive = re-replication, most hits filed as activators. 2.9% of 350,000 active; further: % of control where 0% means no effect; nearly all actives have a fitted effect of over 50% in size
KB-3-1 tox: KB-3-1 parental cell cytotoxicity. KB-3-1 viability, CellTiter-Glo ATP luminescence, 72 h. 1.4% of 400,000 active. Potency, µM (titrated, usually from 46.1 µM), hits mostly cytotoxic. AID 1347075; further: on the % scale 0 is the no-effect control and ±100 the full control effect; nearly all actives have a fitted effect of over 60% in size
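Screening of KB-3-1 cells (DMEM, 10% FBS, phenol-red free) ran from lowest to highest compound concentration; after 72 h at 37 °C viability was read luminescently and curves fitted.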
Starred values were filed as active, the others as inactive; i = inactive; u = inconclusive; x = no result shown; ! = not confirmed by another sample; [ ] = another dose, or the depositor's remark. A selection: hits, their analogues and other compounds. The true share with any hit is near 8%. The call rests on the fitted dose curve; in most records, active means well fitted curve in the direction sought with a large enough effect; inconclusive means small, poorly fitted or top-dose-only effect, or another doubt; inactive means no such curve, though single readings can be large; an effect the other way counts as inactive or inconclusive. Potency means the concentration at half of the fitted maximal effect.

SMILES	HT1080 IDH1KD tx	SW480 rereplic	HT1080-NT tox	KB-V1 cytotox	MCF10A rereplic	KB-3-1 tox
CCOC(=O)CS(=O)(=O)c1nc(-c2ccccc2)cc(C(F)(F)F)n1	6.5µM*	2.6µM*	9.2µM*	u	u	13µM*
CCOC(=O)C1=C(N)Oc2ccc3ccccc3c2C1c1ccc(O)c(OC)c1 (centres undefined)	u	1%	21µM*	i	u	i
COc1ccc(CCNCc2ccc(OCc3ccccc3)cc2)cc1	18µM*	89%	u	i	u	i
Cc1ccc2nc3nc(NCC4CCCO4)c(C(=O)NC4CCCC4)cc3c(=O)n2c1 (centres undefined)	4%	15%	-1%	i	2.6µM*	i
CC(=O)c1ccc(NC(=O)c2nc(-c3ccccc3)n(-c3ccccc3Cl)n2)cc1	x	x	x	i	x	i
O=C(CCNS(=O)(=O)c1cccc2nsnc12)NC1CCCc2ccccc21 (centres undefined)	-5%	-1%	-9%	i	2%	i
Cn1c2ccccc2c2n[nH]c(=S)nc21	14%	0%	0%	6.5µM*	u	u
C=CCOc1c(/C=N\NC(N)=O)cccc1OC	2%	u	-5%	i	12%	i
Cc1ccc(Cl)cc1N1CCN(C(=O)c2cc3c(=O)[nH]c4ccccc4c3n2C)CC1	-4%	-1%	u	7.3µM*	18µM*!	u
Cc1cc(=O)n(Cc2cccc(Br)c2)c2c1c(C)nn2-c1ccccc1	x	x	x	u	x	i
CC(C)c1ccc(OCC(O)CNC(C)c2ccccc2)cc1 (centres undefined)	18µM*	20%	23µM*	i	-19%	u
Cc1cccc(NC2=NC(C)(C)N=C(N)N2)c1	0.16µM*	1%	0.33µM*	i	-3%	1.6µM*
O=[N+]([O-])c1ccc(/C=N/Nc2nc(N3CCCC3)nc(N3CCCC3)n2)o1	u	-2%	u	21µM*	0%	i
CCCCn1cc(S(=O)(=O)c2ccccc2)c(=O)c2cc(F)c(N3CCN(CCC)CC3)cc21	x	x	x	u	x	i
CCOC(=O)c1c(S(=O)(=O)N2CCCC(C(=O)Nc3cccc(C#N)c3)C2)c(C)n(C)c1C (centres undefined)	x	x	x	i	x	i
COc1ccc(OC)c2sc(N(CCN(C)C)C(=O)/C=C/c3cccs3)nc12	16µM*	u	18µM*	u	u	u
CCCCCCCN(C(=O)CCl)c1ccccc1C	u	7.3µM*	-11%	i	0%	i
O=c1cc(-c2ccccc2)c2ccc(O)c(CN3CCCCC3)c2o1	-7%	-1%	-8%	13µM*	u	i
O=C(C[n+]1cccc2cc(Cl)ccc21)c1ccc2c(c1)CCCC2	x	x	x	i	x	i
Cc1ccc(NC(=O)CN(CCc2ccccc2)S(=O)(=O)c2ccccc2)c(C)c1	x	x	x	i	x	i
Cc1cc(Oc2ccc(Cl)cc2Cl)nc(C#N)n1	-26%	x	-19%	x	x	x
CC(CCc1ccccc1)NCc1ccc(Cl)cc1Cl (centres undefined)	0%	-15%	3%	i	u	i
COc1ccc(C(=O)NCc2ccc3c(c2)OCO3)cc1S(=O)(=O)NCc1ccc(Cl)cc1	-11%	-1%	-4%	i	-3%	i
COC(=O)CN1C(=S)N(c2ccc(Cl)cc2)C(=O)C1CC(=O)Nc1ccc(Cl)cc1 (centres undefined)	u	-3%	u	i	u	i
COc1cccc(-c2cc(NC=O)c3ncc(-c4cccc(C(=O)NCCN(C)C)c4)n3c2)c1	21µM*	x	23µM*	i	x	i
Cc1ccccc1-c1nc(CN2CCC(C(=O)NC(C)C)CC2)c(C)o1	x	x	x	i	x	i
Cc1ccc(C(=O)Nc2ccc(N3CCN(S(C)(=O)=O)CC3)cc2)cc1C	-9%	16µM*	-4%	i	u	i
